Several values for one entry are separate records, joined by “and”; a condition that tells them apart may be missing. Identical values can stand only once. Inconclusive results are not listed. A number with no mark means an inactive call. Activity calls are given as the source filed them. Calls follow the shape of the full dose curve.
Experiment: qHTS assay for small molecule agonists of the p53 signaling pathway (AID 651631); also: nearly all actives have a fitted effect of over 15% in size
Details: HCT-116 p53RE-bla reporter, beta-lactamase FRET ratio, 16 h; series mostly up to 73.3 µM; activation: at the top concentration
From the text: U.S. Tox21 Program National Center for Advancing Translational Sciences [NCATS] NIH Chemical Genomics Center [NCGC] U.S. Environmental Protection Agency [EPA] National Institutes of Environmental Health Sciences [NIEHS] National Toxicology Program [NTP] U.S. Food and Drug Administration [FDA] Tox21 Assay Overview: p53, a tumor suppressor protein, is activated following cellular insult, including DNA damage and other cellular stresses. The activation of p53 regulates cell fate by inducing DNA repair, cell cycle arrest, apoptosis, or cellular senescence. The activation of p53, therefore, is a good indicator of DNA damage and other cellular stresses. The CellSensor p53RE-bla HCT-116 cell line (Invitrogen) contains a stably integrated beta-lactamase reporter gene under control of the p53 response elements. The activation of the reporter gene under culture conditions can be detected by fluorescence intensity. This cell line was used to screen the Tox21 compound library in a 1536-well plate format and to identify agonists that activate the p53 signaling pathway.
Tox21 Assay Protocol Summary: The p53RE-bla cells were dispensed at 4,000 cells/5 ul/well in 1536-well black wall/clear bottom plates using a Multidrop dispenser. After the assay plates were incubated at a 37 C/5% CO2 incubator for 5 hours, 23 nL of compounds dissolved in DMSO, positive controls or DMSO only was transferred to the assay plate by a pin tool. The plates were incubated at 37 C for 16 hours. After 1 uL of LiveBLAzerTM B/G FRET substrate was added using a Flying Reagent Dispenser, the plates were incubated at room temperature for 2 hours, and fluorescence intensity was measured by an Envision plate reader.
% is scaled to controls: 0 for no effect and ±100 for the full control effect; potency is read from the fitted curve at half-maximal effect.

Structure (SMILES) | activation | Potency
Cc1cccc(C)c1NC(=O)C1CCCCN1C (stereo not given) | 3.41% | –
Nc1nc(/C(=C/CC(=O)O)C(=O)N[C@@H]2C(=O)N3C(C(=O)O)=CCS[C@H]23)cs1 | -2.31% | –
CCC(=O)OC(OP(=O)(CCCCc1ccccc1)CC(=O)N1C[C@H](C2CCCCC2)C[C@H]1C(=O)O)C(C)C (stereo not given in full) | -2.46% | –
FC(F)(F)COCC(F)(F)F | 1.79% | –
CCCC(CCC)C(=O)OC1C[C@H]2CC[C@@H](C1)[N+]2(C)C (stereo not given in full) | – | inactive
c1ccc2c(c1)OCC(CN1CCCCC1)O2 (stereo not given) | 2.91% | –
C[C@@H]1O[C@@H]1P(=O)(O)O | 1.25% | –
CC(=O)OCC(=O)[C@@]1(O)CC[C@H]2[C@@H]3CCC4=CC(=O)CC[C@]4(C)C3=CC[C@@]21C | 1.58% | –
N=C(N)n1cccn1 | 3.58% | –
N[C@@H](Cc1cnc[nH]1)C(=O)O | -4.61% | –
COc1cc(NS(C)(=O)=O)ccc1Nc1c2ccccc2nc2ccccc12 | – | 1.68 µM (active)
CC(C)Cc1ccc([C@H](C)C(=O)O)cc1 | -2.55% | –
CN(C)CCC(O)(c1ccccc1)c1ccccc1Cl (stereo not given) | -5.26% | –
CNC(=O)C[C@@H](N)C(=O)N[C@@H](C(=O)N[C@@H]1C(=O)N2[C@@H]1SC(C)(C)[C@@H]2C(=O)O)c1ccc(O)cc1 | -4.01% | –
CC(=O)NC[C@H]1CN(c2ccc(N3CCOCC3)c(F)c2)C(=O)O1 | -1.6% | –
CC[C@@H](C(=O)[C@@H](C)[C@@H](O)[C@H](C)CCc1ccc(C)c(O)c1C(=O)O)[C@H]1O[C@](CC)([C@H]2CC[C@](O)(CC)[C@H](C)O2)C[C@@H]1C | – | 23.7 µM (active)
CCOc1cc(CC(=O)N[C@@H](CC(C)C)c2ccccc2N2CCCCC2)ccc1C(=O)O | -6.07% [at 34.7 µM] | –
NS(=O)(=O)c1cc(Cl)c(Cl)c(S(N)(=O)=O)c1 | 6.01% [at 34.7 µM] | –
Oc1ccc(Cl)c2c1CCC2 | 2.19% | –
CC(C)NCC1CCc2cc(CO)c([N+](=O)[O-])cc2N1 (stereo not given) | -3.61% [at 34.7 µM] | –

Structure (SMILES) | activation | Potency
CC[N+](CC)(CC)CCC(O)(c1ccccc1)C1CCCCC1 (stereo not given) | -1.14% [at 34.7 µM] | –
CN1C(C(=O)Nc2ccccn2)C(=O)c2sc(Cl)cc2S1(=O)=O (stereo not given) | -3.39% | –
COc1cc(/C=C/C(=O)CC(=O)/C=C/c2ccc(O)c(OC)c2)ccc1O | – | 13.3 µM (active) and 13.8 µM (active)
O=C(O)c1ccc(NC2OC[C@@H](O)[C@H](O)[C@H]2O)cc1 (stereo not given in full) | -2.34% | –
CC(C)[N+]1(C)[C@@H]2CC[C@H]1CC(OC(=O)C(CO)c1ccccc1)C2 (stereo not given in full) | – | inactive
C=C1C(=C/C=C2\CCC[C@]3(C)[C@@H]([C@H](C)CCCC(C)C)CC[C@@H]23)C[C@@H](O)C[C@@H]1O | – | 29.8 µM (active)
Cc1ccc(C(C)(C)c2ccc(C)cc2)cc1 | -3.1% | –
NCCO/C=C/[C@H](N)C(=O)O | 2.24% | –
O=C(CCCN1CCN2CCCC2C1)c1ccc(F)cc1 (stereo not given) | -1.56% | –
CC(C)(O/N=C(\C(=O)N[C@@H]1C(=O)N2C(C(=O)[O-])=C(C[n+]3ccccc3)CS[C@H]12)c1csc(N)n1)C(=O)O | -3.01% [at 34.7 µM] | –
CC(C)C[C@H](NC(=O)[C@@H](COC(C)(C)C)NC(=O)[C@H](Cc1ccc(O)cc1)NC(=O)[C@H](CO)NC(=O)[C@H](Cc1c[nH]c2ccccc12)NC(=O)[C@H](Cc1cnc[nH]1)NC(=O)[C@@H]1CCC(=O)N1)C(=O)N[C@@H](CCCN=C(N)N)C(=O)N1CCC[C@H]1C(=O)NNC(N)=O | – | inactive
CC/C=C\C/C=C\C/C=C\C/C=C\C/C=C\C/C=C\CCC(=O)O | 4.21% | –
CN1C(=O)C[C@@H](C(=O)N[C@@H](Cc2cnc[nH]2)C(=O)N2CCC[C@H]2C(N)=O)NC1=O | -2.14% | –
CO[C@H](C(=O)[C@@H](O)[C@@H](C)O)C1Cc2cc3cc(O[C@H]4C[C@@H](O[C@H]5C[C@@H](O)[C@H](O)[C@@H](C)O5)[C@@H](O)[C@@H](C)O4)c(C)c(O)c3c(O)c2C(=O)[C@H]1O[C@H]1C[C@@H](O[C@H]2C[C@@H](O[C@H]3C[C@](C)(O)[C@H](O)[C@@H](C)O3)[C@H](O)[C@@H](C)O2)[C@H](O)[C@@H](C)O1 (stereo not given in full) | – | 42.2 nM (active) and 53.1 nM (active)
CN(Cc1ccccc1)Cc1ccccc1 | 1.93% | –
O=C1CC[C@@H](C(=O)N[C@H]2C[C@@H]2c2ccccc2)N1 | -1.93% | –
CO/N=C(\C(=O)N[C@@H]1C(=O)N2C(C(=O)O)=C(COC(C)=O)CS[C@H]12)c1csc(N)n1 (stereo in doubt) | 4.32% | –
O=c1[nH]c(=O)n([C@H]2C[C@H](O)[C@@H](CO)O2)cc1/C=C/Br | -1.19% | –
C[C@H](Cc1ccc(O)c(O)c1)[C@@H](C)Cc1ccc(O)c(O)c1 | -3.69% | –
O=C(O)COc1ccc(C(=O)c2cccs2)c(Cl)c1Cl | – | inactive
